Activity calls are given as the source filed them. Unless noted, no rule for the calls is given here.

The test system of experiment [1] is Wnt5a (protein binding on small-molecule microarray). Description: Wnt5a binders on small-molecule microarray, primary screen, biophysical, 635/667 nm fluorescence (AID 1142).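 Also: fluorescence read at 667 nm with signal to noise per printed feature.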 Particulars: 635 nm fluorescence, higher = more signal.
Experiment [2] can be described thus: cell viability in Huh7 cells, primary screen, cytotoxicity control for HCV replication inhibitor project, CellTiter-Glo luminescence, basal, 48 h (AID 1143).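 Also: Huh7 hepatoma cells carrying a hepatitis C replication reporter with no stimulus; test concentration not given here.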 Particulars: Huh7 HCV replicon, higher = more signal, called active from +8 up or from −8 down.
Experiment [3] is described as follows: P. aeruginosa biofilm formation inhibitors, primary screen, PAO1 strain, BacTiter-Glo luminescence, LB-PBS (AID 1144). Particulars: 12 h, higher = more signal.
A short description of experiment [4]: CREB reporter modulators without forskolin, primary screen, cell-based, PC12, CRE-LacZ reporter, unstimulated (AID 1145). To be noted: no forskolin, luminescence, 4.5 h, higher = more signal, called active from +8 up or from −8 down.
Experiment [5] is described as follows: CREB reporter modulators under forskolin, primary screen, cell-based, PC12, CRE-LacZ reporter, forskolin-stimulated (AID 1146).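 Also: PC12 cells with 6xCRE LacZ reporter stimulated by forskolin 10 µM; beta-galactosidase reporter signal reflecting CREB driven transcription.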 Particulars: luminescence, 4.5 h, higher = more signal, called active from +8 up or from −8 down.
In experiment [6] the target is Streptavidin (Streptomyces avidinii) (UniProt P22629). Description: streptavidin binders on small-molecule microarray, primary screen, artefact control for SMM compound annotation, biophysical, 635/667 nm fluorescence (AID 1147).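 Also: signal reflects streptavidin binding to arrayed compounds as a control protein.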 To be noted: streptavidin binding, higher = more signal.
Streptavidin (Streptomyces avidinii), sequence (P22629 whole entry, looked up): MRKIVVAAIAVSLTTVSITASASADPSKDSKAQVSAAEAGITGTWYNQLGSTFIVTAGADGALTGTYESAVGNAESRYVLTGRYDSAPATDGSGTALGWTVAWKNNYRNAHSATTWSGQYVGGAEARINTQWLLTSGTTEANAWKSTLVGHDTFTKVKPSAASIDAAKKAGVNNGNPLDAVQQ
Experiment [7] can be described thus: small-molecule binders of probe aInhba, primary screen, biochemical, small-molecule microarray, 635/667 nm fluorescence (AID 1148).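 Also: score merges 667nm spot fluorescence with signal-to-noise for antibody binding to printed compounds.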 Particulars: higher = more signal.
For experiment [8], the target named is Torsin-1A (Homo sapiens) (UniProt O14656). Description: torsin A binders from cell lysate, primary screen, small-molecule microarray, wild-type, 635/667 nm (AID 1149). To be noted: COS7 hTOR1A-WT lysate, 635 nm fluorescence, higher = more signal.
Torsin-1A (Homo sapiens), sequence (O14656 whole entry, looked up): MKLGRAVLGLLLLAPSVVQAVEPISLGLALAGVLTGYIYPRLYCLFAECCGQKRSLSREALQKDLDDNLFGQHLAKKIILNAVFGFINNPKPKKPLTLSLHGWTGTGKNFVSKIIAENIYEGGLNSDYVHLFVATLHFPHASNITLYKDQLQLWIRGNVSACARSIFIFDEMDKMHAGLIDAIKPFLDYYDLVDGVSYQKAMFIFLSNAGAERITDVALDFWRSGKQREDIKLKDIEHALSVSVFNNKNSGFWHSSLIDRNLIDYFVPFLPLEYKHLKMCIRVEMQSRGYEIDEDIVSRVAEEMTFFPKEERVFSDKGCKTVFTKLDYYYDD
Experiment [9] has the same target. Description: small-molecule binders of mutant TOR1A in lysate, primary screen, cell lysate, small-molecule microarray, COS7 lysate, 635/667 nm fluorescence (AID 1150).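 Also: score pools 667 nm emission and signal to noise measuring lysate protein binding.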 To be noted: COS7 hTOR1A mutant lysate, 635 nm fluorescence, higher = more signal.
The test system of experiment [10] is Sonic hedgehog protein (Shh). Description: small-molecule binders of Shh protein, primary screen, biochemical, small-molecule microarray, 635/667 nm fluorescence (AID 1151).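 Also: Shh protein binding to compounds spotted on small-molecule microarray slides; score combines spot fluorescence intensity with signal-to-noise across triplicate slides.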 To be noted: small-molecule microarray binding, 635 nm fluorescence; higher = more signal.
Experiment [11] is described as follows: E. coli DRC41 culture turbidity changes, primary screen, E. coli filamentation inducer project, strain DRC41, OD650, 48 h (AID 1152).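 Also: E. coli MC1000 strain DRC41 lacking acrAB efflux pump and sulA.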 Particulars: E. coli DRC41 (acrAB sulA), higher = more signal, called active from +8 up or from −8 down.
The nature of experiment [12]: small-molecule binders of probe aLefty1, primary screen, biochemical, small-molecule microarray, 635/667 nm fluorescence (AID 1153).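 Also: score merges spot fluorescence with signal-to-noise ratio from the scanned slide images.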 To be noted: higher = more signal.
A short description of experiment [13]: PSAC antagonists in infected red cells, primary screen, cell-based, P. falciparum Indochina, OD700, 1 h (AID 1154). Particulars: P. falciparum Indochina infected RBC osmotic lysis, higher = more signal, called active from +8 up or from −8 down.
Experiment [14] can be described thus: PSAC antagonists in infected red cells, primary screen, cell-based, P. falciparum Indochina, OD700, 2 h (AID 1155).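 Also: lysis reports solute entry through the parasite surface anion channel PSAC; channel blockers reduce lysis of infected cells.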 Particulars: P. falciparum Indochina infected erythrocytes, osmotic lysis OD700; higher = more signal, called active from +8 up or from −8 down.
Experiment [15] in a line: osmotic lysis modulators in infected erythrocytes, primary screen, PSAC antagonist project, cell-based, P. falciparum Indochina, OD700, 3 h (AID 1156). Particulars: higher = more signal, called active from +8 up or from −8 down.
Experiment [16] is described as follows: PSAC antagonists in infected red cells, primary screen, cell-based, P. falciparum Indochina, OD700, 18 h (AID 1157). Particulars: P. falciparum Indochina infected erythrocytes, osmotic lysis OD700, 18 h; higher = more signal, called active from +8 up or from −8 down.
Experiment [17] in a line: modulators of S6 phosphorylation in cells, primary screen, cell-based, A549, cytoblot, luminescence, serum-stimulated (AID 1158).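 Also: serum-stimulated A549 lung adenocarcinoma cells; signal is phosphorylated S6 detected by cytoblot immunostaining with HRP secondary.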 To be noted: A549 phospho-S6 cytoblot, 5 h, higher = more signal.
The target of experiment [18] is NADPH oxidase 2 (Homo sapiens) (UniProt P04839). Description: NOX2-dependent H2O2 signal modulators, primary screen, NOX inhibitor project, cell-based, HEK293-NOX2, PMA-stimulated, Amplex Red fluorescence (AID 1159). Also: test concentration not given here. Particulars: 45 min, higher = more signal, called active from +8 up or from −8 down.
NADPH oxidase 2 (Homo sapiens), sequence (P04839 whole entry, looked up): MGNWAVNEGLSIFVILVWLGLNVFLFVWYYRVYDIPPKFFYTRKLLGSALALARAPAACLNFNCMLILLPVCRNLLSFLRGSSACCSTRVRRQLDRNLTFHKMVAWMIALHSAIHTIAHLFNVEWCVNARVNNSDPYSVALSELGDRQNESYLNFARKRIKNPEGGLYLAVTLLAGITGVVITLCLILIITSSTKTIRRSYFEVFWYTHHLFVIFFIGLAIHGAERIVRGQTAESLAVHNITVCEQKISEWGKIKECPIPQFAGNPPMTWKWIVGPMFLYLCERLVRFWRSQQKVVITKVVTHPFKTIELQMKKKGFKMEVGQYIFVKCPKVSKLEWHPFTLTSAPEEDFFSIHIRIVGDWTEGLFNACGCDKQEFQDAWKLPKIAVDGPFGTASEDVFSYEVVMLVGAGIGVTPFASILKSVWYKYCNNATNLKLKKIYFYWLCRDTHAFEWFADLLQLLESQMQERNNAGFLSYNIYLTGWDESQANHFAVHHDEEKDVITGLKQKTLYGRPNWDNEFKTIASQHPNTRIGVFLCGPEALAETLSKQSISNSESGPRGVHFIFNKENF
In experiment [19] the target is NADPH oxidase 4 (Homo sapiens) (UniProt Q9NPH5). Description: NOX4-dependent H2O2 signal modulators, primary screen, NOX inhibitor project, cell-based, HEK293-NOX4, tetracycline-induced, Amplex Red fluorescence (AID 1160). To be noted: 45 min, higher = more signal, called active from +8 up or from −8 down.
NADPH oxidase 4 (Homo sapiens), sequence (Q9NPH5 whole entry, looked up): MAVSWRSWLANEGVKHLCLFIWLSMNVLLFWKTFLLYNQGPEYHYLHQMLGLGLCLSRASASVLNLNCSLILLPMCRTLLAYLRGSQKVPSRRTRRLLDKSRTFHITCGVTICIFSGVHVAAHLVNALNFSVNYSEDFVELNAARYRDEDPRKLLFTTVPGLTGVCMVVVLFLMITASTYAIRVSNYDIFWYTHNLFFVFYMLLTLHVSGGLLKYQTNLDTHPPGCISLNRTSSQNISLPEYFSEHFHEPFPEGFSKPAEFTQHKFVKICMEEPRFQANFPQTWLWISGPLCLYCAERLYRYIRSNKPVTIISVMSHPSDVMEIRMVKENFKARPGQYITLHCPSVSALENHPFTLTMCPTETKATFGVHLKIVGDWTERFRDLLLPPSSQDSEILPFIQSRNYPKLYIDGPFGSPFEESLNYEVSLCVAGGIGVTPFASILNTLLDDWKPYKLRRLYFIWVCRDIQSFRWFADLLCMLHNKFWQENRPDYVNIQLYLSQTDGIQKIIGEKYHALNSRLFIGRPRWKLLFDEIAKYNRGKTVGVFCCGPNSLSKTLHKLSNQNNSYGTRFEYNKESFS
For experiment [20], the target named is NADPH oxidase 5 (Homo sapiens) (UniProt Q96PH1). Description: NOX5-dependent H2O2 signal modulators, primary screen, NOX inhibitor project, cell-based, HEK293-NOX5, Amplex Red fluorescence (AID 1161). To be noted: HEK293-NOX5, ionomycin, 45 min, higher = more signal.
NADPH oxidase 5 (Homo sapiens), sequence (Q96PH1 whole entry, looked up): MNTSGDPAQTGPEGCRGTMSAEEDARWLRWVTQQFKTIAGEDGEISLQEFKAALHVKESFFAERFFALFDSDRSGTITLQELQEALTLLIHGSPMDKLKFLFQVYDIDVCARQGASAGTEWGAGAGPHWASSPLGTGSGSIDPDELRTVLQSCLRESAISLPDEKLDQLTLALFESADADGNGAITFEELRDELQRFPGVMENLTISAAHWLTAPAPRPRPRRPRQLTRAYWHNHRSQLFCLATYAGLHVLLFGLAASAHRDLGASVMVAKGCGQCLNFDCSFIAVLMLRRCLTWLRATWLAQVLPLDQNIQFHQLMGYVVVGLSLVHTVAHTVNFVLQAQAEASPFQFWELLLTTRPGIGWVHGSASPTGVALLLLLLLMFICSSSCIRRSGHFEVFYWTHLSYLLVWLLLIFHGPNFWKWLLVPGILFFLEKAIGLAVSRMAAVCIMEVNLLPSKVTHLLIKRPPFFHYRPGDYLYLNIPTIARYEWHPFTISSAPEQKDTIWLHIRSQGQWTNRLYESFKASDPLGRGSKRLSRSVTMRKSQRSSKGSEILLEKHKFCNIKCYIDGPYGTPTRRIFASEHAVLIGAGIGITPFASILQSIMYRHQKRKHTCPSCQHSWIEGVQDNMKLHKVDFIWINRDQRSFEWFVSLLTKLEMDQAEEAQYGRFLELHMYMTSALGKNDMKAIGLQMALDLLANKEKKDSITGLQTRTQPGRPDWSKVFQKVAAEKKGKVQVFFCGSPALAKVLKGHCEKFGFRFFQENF

`CS(=O)(=O)CCOC(=O)C1=CC(c2ccc(CO)cc2)=CC(C2CC2)N(Cc2sc3ccccc3c2Cl)C=C1C(=O)OCCS(C)(=O)=O` (stereo not given): the composite z-score in experiment [1] was -0.0091; in [6] it was 1.95; in experiment [7] it was 0.0843; with Torsin-1A (Homo sapiens) [8] it was 1.24; with Torsin-1A (Homo sapiens) [9], 1.31; in [10], 1.23. The composite z-score in [12] was found to be 0.141. Besides, the z-score in experiment [2] was -4.22 (inactive); in experiment [3] it was -1.49 (inactive); in experiment [4], 1.8 (inactive); in [5], -2.66 (inactive); in experiment [11], -3.12 (inactive); in experiment [13], 13.8 (active). For the same compound, the z-score was 3.35 (inactive) in experiment [14]; 0.239 (inactive) in experiment [15]; 1.39 (inactive) in experiment [16]; 0.044 in experiment [17]; 0.932 (inactive) in [18]; 0.186 (inactive) in experiment [19]. Further, in experiment [20], the z-score is -0.935.

For `C=CCC(OC(C)=O)[C@@H]1[C@@H](N(Cc2cccc3ccccc23)C(=O)Cc2ccc(OC)cc2)c2cc(OCCCO)ccc2N1C(=O)c1ccc(-c2ccccc2)cc1` (stereo not given in full), the composite z-score in experiment [1] is -0.213; in experiment [6] it was 0.107; in experiment [7] it was -0.0762; with Torsin-1A (Homo sapiens) [8] it was -0.452; with Torsin-1A (Homo sapiens) [9], 0.0437; in [10], 0.112. This compound also showed a composite z-score in experiment [12] of 0.0429. For the same compound, the z-score in experiment [2] is -1.22 (inactive); in [3] it was 1.16 (inactive); in experiment [4] it was 0.106 (inactive); in [5], -0.375 (inactive); in [11] it was -0.62 (inactive); in experiment [13] it was 0.0926 (inactive). Further, the z-score in experiment [14] was 0.299 (inactive); in [15] it was -0.278 (inactive); in experiment [16], 0.263 (inactive); in experiment [17], 0.0614; in experiment [18] it was -1.33 (inactive); in [19], -0.257 (inactive). Moreover, the z-score in experiment [20] was -1.21.

For `CC(=O)N1CC2(CC2)CC1c1ccccc1` (stereo not given), the composite z-score in experiment [1] is 0.898; in experiment [6] it was 0.547; in experiment [7] it was 0.507; with Torsin-1A (Homo sapiens) [8] it was 0.192; with Torsin-1A (Homo sapiens) [9], 0.421; in [10], -0.515. The compound further yielded a composite z-score in experiment [12] of 0.433. Moreover, the z-score in experiment [2] is -0.283 (inactive); in experiment [3] it was 0.108 (inactive); in experiment [4], 0.397 (inactive); in experiment [5] it was -0.366 (inactive); in experiment [11], -1.35 (inactive); in [13] it was -0.0747 (inactive). For the same compound, the z-score is 0.635 (inactive) in experiment [14]; 0.539 (inactive) in [15]; 0.715 (inactive) in experiment [16]; -0.0482 in experiment [17]; -0.328 (inactive) in experiment [18]; -1.08 (inactive) in [19]. Further, in [20], the z-score is -2.74.

Take `CCOC(=O)C[C@H]1[C@H](OC(=O)c2cc3ccccc3oc2=O)[C@@H](NC(=O)c2ccccc2)c2cc(OCCCO)ccc2N1C(=O)c1ccccc1`: the composite z-score in experiment [1] was 0.315; in experiment [6] it was 0.289; in [7], -0.113; with Torsin-1A (Homo sapiens) [8], 0.575; in the experiment with Torsin-1A (Homo sapiens) [9], 0.347; in [10] it was 0.696. In experiment [12], the composite z-score came to 0.158. Also, the z-score was -2.83 (inactive) in [2]; 0.311 (inactive) in experiment [3]; 3.75 (inactive) in experiment [4]; -0.0599 (inactive) in experiment [5]; 0.0768 (inactive) in experiment [11]; 0.609 (inactive) in [13]. For the same compound, the z-score in experiment [14] is -1.44 (inactive); in [15], -0.35 (inactive); in experiment [16], -2.88 (inactive); in experiment [17] it was 0.312; in [18] it was -0.423 (inactive); in [19], -1.07 (inactive). Besides, in [20], the z-score is -0.713.

The values above are taken from PubChem BioAssay.
